Source: PubChem (several laboratories)
A selection: hits, their analogues and other compounds. The true share with any hit is near 3%.
A1 inh: inhibitors of the anti-apoptotic protein A1, read as caspase activation; caspase activation, % (concentration not given with the values); 330,000 compounds, 0.066% hits; MEF A1-2A-BIM cells, Caspase-Glo 3/7 luminescence, 3 h; percent of clofoctol response, vehicle zero;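 active means over half of replicate activation scores above 10%, or exactly half above 10 with the replicate mean above 10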
CHT block: inhibitors of human choline transporter CHT. AID 488975. CHT-expressing cells, membrane potential dye, choline response; active compounds read low. B-score at 10 µM. 310,000 compounds, 0.86% hits;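 active means B-score over 3 SD under the library average, and starting fluorescence ratio not unusually high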;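 further: choline stimulus applied at its EC90 after an EC20 pre-addition; B-score computed on integrated fluorescence ratio after choline addition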
Target sequence (Q9GZV3 whole entry, looked up): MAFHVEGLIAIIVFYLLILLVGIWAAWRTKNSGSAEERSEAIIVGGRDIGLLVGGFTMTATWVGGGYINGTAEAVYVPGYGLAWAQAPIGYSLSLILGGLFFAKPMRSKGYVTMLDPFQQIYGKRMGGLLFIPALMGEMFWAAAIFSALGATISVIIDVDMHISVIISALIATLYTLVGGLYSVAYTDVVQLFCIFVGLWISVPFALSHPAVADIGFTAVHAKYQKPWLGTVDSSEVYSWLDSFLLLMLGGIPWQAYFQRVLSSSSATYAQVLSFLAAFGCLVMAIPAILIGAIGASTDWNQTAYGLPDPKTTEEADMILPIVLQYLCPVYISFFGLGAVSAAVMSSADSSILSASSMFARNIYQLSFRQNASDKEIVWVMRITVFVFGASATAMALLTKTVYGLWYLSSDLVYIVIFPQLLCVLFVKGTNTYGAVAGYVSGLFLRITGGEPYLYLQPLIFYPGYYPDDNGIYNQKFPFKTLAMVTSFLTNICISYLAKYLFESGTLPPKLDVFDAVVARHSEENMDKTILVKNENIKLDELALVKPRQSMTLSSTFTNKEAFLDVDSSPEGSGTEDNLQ
NALP3 yeast inh: blocks the NALP3 inflammasome reconstituted in yeast. 330,000 compounds, 0.39% hits. inhibition, % at 10 µM. Yeast reconstituted NLRP3/ASC/caspase-1, beta-gal luminescence, 24 h;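 active means inhibition of 50% or more; inactive means inhibition below 50%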;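 further: plate controls were induced DMSO wells for no effect and uninduced yeast grown without galactose for full effect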
CHT allo act: allosteric activators of human choline transporter CHT | CHT-expressing cells, membrane potential dye, choline EC20; active compounds read high; LV-AA mutant CHT in HEK293 cells | Q9GZV3 | 310,000 compounds, 0.49% hits | B-score at 10 µM;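 active means initial fluorescence not abnormally high and integrated response B-score, plate-corrected, over 3 SD above library mean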
SUMO Mot1 rescue: inhibitors of SUMOylation pathway: yeast Mot1-301 growth rescue; growth rescue, % at 18.8 µM; 320,000 compounds, 1% hits; AID 2716; S. cerevisiae Mot1-301 growth rescue, ATP luminescence, 38.5C; percent above DMSO median, 100 means doubled;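 active means every valid replicate shows activation above 250% relative to neutral control wells; inactive means the rest, any valid replicate at or below 250%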;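 further: OY570 slx delta 5 strain wells were the positive control but not used for scaling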
NALP1 inh: blocks the NALP1 inflammasome reconstituted in yeast; S. cerevisiae NALP1/ASC/caspase-1 growth, X-gal OD620, 72 h; inhibition, % at 10 µM; 280,000 compounds, 0.61% hits; AID 2071; in the data active means inhibition mostly above about 24%, no sharp cut-off; inactive means mostly below about 32%
CHT inh conf: human CHT inhibition, confirmatory screen | shares compounds with CHT block | CHT-expressing cells, choline membrane potential dye; LV-to-AA substituted CHT, HEK293 cells | CHT activity remaining % of control (active compounds read low), % at 10 µM | 2,400 compounds, 70% hits;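 active means choline transporter activity left, mean of duplicates at 10 µM, below buffer-only control mean minus 3 SD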;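 further: depolarization triggered by choline at its EC90 following an EC20 pre-addition; 0% = hemicholinium-3 full block and 100% = buffer-only control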
HEK293 CHT ctr: counter-screen for CHT inhibitors: effect in parental HEK293 cells; shares compounds with CHT block; membrane potential dye, choline response; active = decrease or increase beyond buffer ±3SD; membrane potential ratio readout (active if shifted either direction beyond buffer ±3SD; no single direction) at 10 µM; 2,400 compounds, 4% hits;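 further: parental cells lack the transporter so any hit is non-specific; ratio is peak minus trough fluorescence over baseline after EC90 choline challenge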
* marks the source's active call; other numbers are inactive results; i = inactive; ? = inconclusive; nt = no result shown.

SMILES | A1 inh | CHT block | NALP3 yeast inh | CHT allo act | SUMO Mot1 rescue | NALP1 inh | CHT inh conf | HEK293 CHT ctr
CS(=O)(=O)N1CCc2cc(S(=O)(=O)N3CCCCC3)ccc21 | 0 | -7.5* | 15 | i | -16 | 8 | i | i
COC(=O)N(NC(=O)C(O)(CCC(C)C)CCC(C)C)c1ccccc1 | 0 | i | 20 | i | -19 | 17 | i | i
O=C(C1CCN(S(=O)(=O)c2ccc3ccccc3c2)CC1)N1CCN(c2ncccn2)CC1 | 1 | -6* | 0 | i | -10 | 13 | 39%* | i
CCn1c(SCc2nc3ccccc3s2)nnc1-c1cccs1 | 0 | i | -5 | i | 27 | 10 | nt | nt
CCN(CC)CCCNC(=O)c1cc(-c2ccc(Cl)c(Cl)c2)on1 | 0 | -6.7* | -8 | i | -6 | -5 | 31%* | i
O=C(c1cccc(C(F)(F)F)c1)C1CCCN(C(=O)CCc2cnccn2)C1 (configuration not stated) | 0 | i | 12 | i | 358 | 16 | nt | nt
CC1CCCN(CCCNC(=O)c2nn(C)c3c2CSc2ccccc2-3)C1 (configuration not stated) | 0 | -6.2* | 3 | i | 1 | 22 | 23%* | i
O=C(C1CCN(CCCc2ccccc2)CC1)N(CCc1ccccc1)Cc1ccccc1 | 0 | -8.2* | 21 | i | 35 | 26 | 23%* | 3.5*
O=C(NNC(=S)Nc1ccccc1)c1cc(Br)ccc1Cl | 0 | -5.8* | 32 | i | 1 | 7 | 54%* | i
Clc1nssc1=Nc1ccccc1 | nt | nt | nt | nt | nt | 8 | nt | nt
Cc1ccc(C(=O)c2c3ccc(C(F)(F)F)cc3[n+]([O-])n2CCCC(N)=O)cc1 | 1 | i | 14 | i | 0 | nt | nt | nt
Cc1ccc(N2C(=O)CC(Sc3nccc(C)n3)C2=O)cc1 (configuration not stated) | 0 | i | 1 | i | -1 | 16 | nt | nt
COc1ccc(CNS(=O)(=O)c2ccc3c(c2)CC(C)N3C(=O)C2CC2)cc1 (configuration not stated) | ? | -5* | 10 | i | -12 | 20 | i | i
COc1ccc(-n2c(SCC(=O)NCC3CCCO3)nc3c(c2=O)SC(C)C3)cc1 (configuration not stated) | 0 | i | 11 | i | -3 | 16 | nt | nt
CCOC(=O)COc1ccccc1/C=C1/NC(=O)NC1=O | 1 | i | 4 | i | -2 | 10 | nt | nt
COc1ccc(COC(=O)C2=C(C)NC(=O)NC2c2cc(Br)c(O)c(OC)c2)cc1 (configuration not stated) | 0 | i | 23 | i | 0 | 3 | nt | nt
COc1ccc(C(=O)c2c3ccc(C(F)(F)F)cc3[n+]([O-])n2CCCN)cc1 | -1 | -6.3* | 12 | i | -6 | nt | 22%* | i
O=C(N/N=C/c1cccnc1)c1ccc(CN2c3cccc4cccc(c34)S2(=O)=O)cc1 | 0 | -5* | 6 | i | 0 | -16 | i | i
CCOC(=O)COc1ccc(S(=O)(=O)NCc2ccco2)cc1 | 0 | -7.6* | 7 | i | -19 | 3 | i | i
COc1ccc(OC)c(NC(=O)CSc2nc3ccccc3c(=O)n2CC2CCCO2)c1 (configuration not stated) | -1 | i | 10 | i | -6 | 23 | nt | nt
COC(=O)C1=C(N)Oc2cc(C)n(CCc3ccccc3)c(=O)c2C1c1cccnc1 (configuration not stated) | -2 | -5.2* | 5 | i | -1 | 10 | 69%* | i
Cc1cc(C)nc(SCc2cc(=O)c(OC(=O)c3ccco3)co2)n1 | 0 | -6.1* | 14 | i | 8 | 33 | 17%* | i
CCCc1nc(NCCO)c(C#N)c2c1CCCC2 | 1 | -8* | 9 | i | 313 | nt | i | i
CC1(C)CCCN(C(=O)c2ccc3c(c2NCCO)C(=O)c2ccccc2C3=O)C1 | 0 | -7.2* | -10 | i | -5 | 28 | 42%* | 2.6*
COCC(C)N1CCC(n2nccc2NC(=O)CCCc2ccccc2)CC1 (configuration not stated) | -1 | i | 8 | i | 215 | 14 | nt | nt
